SW480 rerep = DNA re-replication induction in SW480 cells; SW480 DNA re-replication, Hoechst DNA content imaging, 48 h; Potency, µM (series often up to 46.1 µM), for the others: at the highest dose re-replication activation, most hits filed as activators; 340,000 compounds, 1.8% hits; note: potency is the fitted concentration of half-maximal effect; % of control where 0% means no effect; nearly all actives have a fitted effect of over 55% in size
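Per well, 250 cells were exposed to pinned compound for 48 hr. Nuclear DNA was visualised with Hoechst (40 min, 37 C) and total object intensity recorded by fluorescence scanning.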
IL1B secr inh = inflammasome signaling inhibition, IL-1 beta readout; activity change, % at 57.5 µM; AID 743279; 360,000 compounds, 4.7% hits; THP-1 LPS/ATP IL-1B secretion, AlphaLISA, 16 h; stronger effect = lower value; in the data active = activity change below about -50%; inconclusive = mostly about -30% to -49%; note: % is set by controls: 0 for no effect and ±100 for the full control effect
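Secreted IL-1B measured by AlphaLISA bead assay after 16 h compound exposure of THP-1 cells; compounds (final up to 57.5 uM) added 1 h before LPS (250 ng/mL) and ATP (1.25 mM) stimulation; lower signal means less secretion.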
DT40 TDP1 no CPT = qHTS for Inhibitors of human tyrosyl-DNA phosphodiesterase 1 (TDP1): qHTS in cells in absence of CPT. DT40 Tdp1-/- hTDP1 cells, no CPT, ATP luminescence, 48 h. Potency, µM (doses to about 46.2 µM), for the others: top-dose activity change, negative = growth inhibition, hits mostly inhibitors. 420,000 compounds, 15% hits; note: potency is the fitted concentration of half-maximal effect; % is set by controls: 0 for no effect and ±100 for the full control effect; nearly all actives have a fitted effect of over 55% in size
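No-CPT arm: Tdp1-/-;hTDP1 DT40 cells (400/well) plus compounds, incubated ≥48 hr at 37 °C. Readout CellTiter-Glo luminescence.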
Chronic BCR inh = blocks chronic active B-cell receptor signaling. AID 493014. 340,000 compounds, 0.05% hits. ABC-DLBCL IkBa-CBG/CBR reporter, luminescence ratio, 4 h. Potency, µM (series often up to 46.1 µM), inactives show at the highest dose activity change, negative = inhibition, usual class: inhibitors; active = well fitted inhibition curve with a large enough effect in the signal ratio, with a control signal flat, not every such curve was filed as active; inconclusive = small, poorly fitted or top-dose-only effect, or effect the other way, or a change in a side signal; the % refers to the signal ratio;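 note: potency is the fitted concentration of half-maximal effect; plate controls were basal doxycycline-induced cells for no effect and cells given 10 µM MG132 for full effect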
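Concentration-response series (up to 46 uM) were applied to TMD8 dual-reporter cells for 4 h at 37C with doxycycline. Green/red ratio, after filter-overlap correction, defined %Activity; red signal alone was normalised to basal cells and zero luminescence.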
MCF10A rereplic = induces DNA re-replication in MCF 10a normal breast cells. MCF 10A DNA re-replication, Hoechst nuclear intensity, 48 h. Potency, µM (highest dose often 46.1 µM), inactives show at the top dose activity, positive = re-replication, actives largely listed as activators. 350,000 compounds, 2.9% hits. AID 624296; note: potency is the fitted concentration of half-maximal effect; % of control where 0% means no effect; nearly all actives have a fitted effect of over 50% in size
DT40 TDP1 CPT = DT40-hTDP1 cell growth loss with CPT | chicken DT40 Tdp1-/-;hTDP1 cells + 20 nM CPT, ATP luminescence, 48 h | Potency, µM (titrated, usually from 46.2 µM), inactives show at the top dose activity change, negative = growth inhibition, usual class: inhibitors | 420,000 compounds, 12% hits | AID 686979; note: potency is the fitted concentration of half-maximal effect; % is set by controls: 0 for no effect and ±100 for the full control effect; nearly all actives have a fitted effect of over 55% in size
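Chicken DT40 Tdp1-/- cells complemented with human TDP1, 400 cells/well, exposed to compounds plus 20 nM camptothecin for at least 48 h at 37 C; viability read as ATP content by CellTiter-Glo luminescence.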
The depositor's hits bear a star; [ ] = another dose, or the depositor's remark. Only some compounds are listed: those with a hit (about 19% of all), similar ones and a draw of the others. Unless noted, calls come from the whole dose curve; as a rule, active = well fitted curve in the direction sought with a large enough effect; inconclusive = small, poorly fitted or top-dose-only effect, or another doubt; inactive = no such curve, though single readings can be large; an effect the other way counts as inactive or inconclusive.

How did COc1cc(C(=O)ON=C2C3CC4CC(C3)CC2C4)cc(OC)c1OC do in these assays?
SW480 rerep: inconclusive; IL1B secr inh: 0.0; DT40 TDP1 no CPT: -17.1%; Chronic BCR inh: 0.6%; MCF10A rereplic: 9.2%; DT40 TDP1 CPT: inconclusive

Results for C=CCn1c(SC/C=C/c2ccccc2)nnc1-c1sc(N)nc1C ?
SW480 rerep: -3.5%; IL1B secr inh: 0.0; DT40 TDP1 no CPT: 14.6µM*; Chronic BCR inh: -9.3%; MCF10A rereplic: -0.1%; DT40 TDP1 CPT: inconclusive

Results for N#Cc1ccc(S(=O)(=O)N2CCN(c3nc(-c4ccccc4)nc4ccccc34)CC2)cc1 ?
DT40 TDP1 no CPT: inconclusive; DT40 TDP1 CPT: -14.7%

What do the screens show for `O=C(Nc1ccc(Cl)cc1)NC1CCCCC1`?
SW480 rerep: -0.9%[9.22 µM]; IL1B secr inh: 12.1; DT40 TDP1 no CPT: 0.7%; Chronic BCR inh: -14.0%; MCF10A rereplic: -0.4%; DT40 TDP1 CPT: -10.1%

How did COc1ccc(CC(=O)Nc2ccc(S(=O)(=O)Nc3cc(C)nc(C)n3)cc2)cc1OC do in these assays?
IL1B secr inh: 8.8; DT40 TDP1 no CPT: -16.7%; DT40 TDP1 CPT: 2.4%

How did CCc1ccc(C(=O)/C=C/Nc2ccc(S(=O)(=O)Nc3onc(C)c3C)cc2)cc1 do in these assays?
SW480 rerep: 13.0%; IL1B secr inh: -18.6; DT40 TDP1 no CPT: -25.1%; Chronic BCR inh: 2.9%; MCF10A rereplic: 25.9µM*; DT40 TDP1 CPT: -3.2%

What do the screens show for `CN(Cc1ccc(Cl)c(Cl)c1)C(=O)C1CSC2(C)CCC(=O)N12` (centres undefined)?
SW480 rerep: -11.8%; IL1B secr inh: -10.1; DT40 TDP1 no CPT: 14.6µM*; Chronic BCR inh: -3.9%; MCF10A rereplic: 2.5%; DT40 TDP1 CPT: 14.6µM*

What do the screens show for `COc1ccc(C(=O)NC(=S)NNC(=O)c2cnccn2)cc1`?
SW480 rerep: 1.1%; IL1B secr inh: 23.0; DT40 TDP1 no CPT: 20.6µM*; Chronic BCR inh: 6.0%; MCF10A rereplic: 6.51µM*; DT40 TDP1 CPT: 20.6µM*

How did Cc1cc(Cl)ccc1NNC(=O)c1cccs1 do in these assays?
SW480 rerep: -7.8%; IL1B secr inh: -10.9; DT40 TDP1 no CPT: -9.8%; Chronic BCR inh: -2.1%; MCF10A rereplic: 9.3%; DT40 TDP1 CPT: -3.1%

What do the screens show for `Cc1ccc(N=C2NC(=O)/C(=C\c3ccsc3)S2)c(C)c1`?
SW480 rerep: 2.9%; IL1B secr inh: 0.3; DT40 TDP1 no CPT: inconclusive; Chronic BCR inh: 14.9%; MCF10A rereplic: 18.4µM*; DT40 TDP1 CPT: 16.4µM*

What do the screens show for `CCOC(=O)CNC(=O)N1CCc2cc(S(=O)(=O)N3CCC(C)CC3)ccc21`?
DT40 TDP1 no CPT: -28.2%; DT40 TDP1 CPT: inconclusive

What do the screens show for `CC(=O)c1ccc(N2CCN(C(=S)Nc3cccc(F)c3)CC2)cc1`?
SW480 rerep: -2.2%; IL1B secr inh: -13.9; DT40 TDP1 no CPT: 14.6µM*; Chronic BCR inh: -6.7%; MCF10A rereplic: 1.1%; DT40 TDP1 CPT: inconclusive

How did CCc1nc2c(OCc3ccccc3)cccn2c1N(Cc1ccccc1)C(C)=O do in these assays?
IL1B secr inh: -14.0; DT40 TDP1 no CPT: inconclusive; DT40 TDP1 CPT: 18.4µM*

How did COc1ccc(S(=O)(=O)N2c3ccccc3OCC2C)cc1 (centres undefined) do in these assays?
SW480 rerep: 2.59µM*; IL1B secr inh: 74.3; DT40 TDP1 no CPT: 0.82µM*; Chronic BCR inh: inconclusive; MCF10A rereplic: 1.3µM*; DT40 TDP1 CPT: 0.581µM*

What do the screens show for `CCCCN(CC)CCNC(=O)c1cc2c(=O)[nH]c3ccc(C)cc3c2s1`?
SW480 rerep: 25.9%; IL1B secr inh: -99.7*; DT40 TDP1 no CPT: inconclusive; Chronic BCR inh: -0.1%; MCF10A rereplic: -15.3%; DT40 TDP1 CPT: inconclusive

How did COc1ccccc1CNC(=O)C1CCCN(S(=O)(=O)c2cccc3nsnc23)C1 (centres undefined) do in these assays?
SW480 rerep: -13.4%; IL1B secr inh: -25.1; DT40 TDP1 no CPT: inconclusive; Chronic BCR inh: 13.0%; MCF10A rereplic: 1.4%; DT40 TDP1 CPT: inconclusive

How did Cc1cccc(-c2cnc(C(O)c3ccc(-c4ccccc4)cc3)[nH]2)c1 (centres undefined) do in these assays?
IL1B secr inh: -2.3; DT40 TDP1 no CPT: 23.1µM*; DT40 TDP1 CPT: 23.1µM*

Results for O=C(Nc1ccc2nn(-c3ccccc3)nc2c1)c1cccnc1 ?
SW480 rerep: -0.4%; IL1B secr inh: inconclusive; DT40 TDP1 no CPT: 16.4µM*; Chronic BCR inh: 10.2%; MCF10A rereplic: 4.2%; DT40 TDP1 CPT: inconclusive

Results for O=C(O)c1cc(S(=O)(=O)N2CCCc3ccccc32)ccc1Cl ?
SW480 rerep: -4.0%; IL1B secr inh: 23.9; DT40 TDP1 no CPT: 0.1%; Chronic BCR inh: -1.5%; MCF10A rereplic: -0.6%; DT40 TDP1 CPT: -7.6%

Results for c1ccc(-c2nc3cnccn3c2Nc2ccc3c(c2)OCCO3)cc1 ?
SW480 rerep: 0.1%; IL1B secr inh: 81.8; DT40 TDP1 no CPT: inconclusive; Chronic BCR inh: -6.4%; MCF10A rereplic: 13.3%; DT40 TDP1 CPT: inconclusive

What do the screens show for `O=C(Cc1ccccc1)NCC(=O)OCC(=O)c1ccc2ccccc2c1`?
DT40 TDP1 no CPT: -19.9%; DT40 TDP1 CPT: -13.7%

How did CCOCCCN(Cc1cc2cc(C)cc(C)c2[nH]c1=O)C(=O)N(CC)CC do in these assays?
SW480 rerep: -2.3%; IL1B secr inh: 21.8; DT40 TDP1 no CPT: 16.4µM*; Chronic BCR inh: -5.8%; MCF10A rereplic: 1.2%; DT40 TDP1 CPT: 14.6µM*

What do the screens show for `CC(C)(C)OC(=O)C[C@H]1C/C=C\C[C@@H](CC(=O)N[C@H](CO)Cc2ccccc2)C(=O)NC[C@H](c2ccccc2)OC1=O`?
SW480 rerep: -8.5%; IL1B secr inh: -3.4; DT40 TDP1 no CPT: 23.1µM*; Chronic BCR inh: -0.1%; MCF10A rereplic: -15.1%; DT40 TDP1 CPT: inconclusive

How did O=C(OCc1ccccc1)C1CCN(S(=O)(=O)c2cccs2)CC1 do in these assays?
IL1B secr inh: 18.0; DT40 TDP1 no CPT: -2.9%; DT40 TDP1 CPT: -29.2%

Source: PubChem BioAssay
